Screens (PubChem)
TDP1 cell CPT: DT40-hTDP1 cell growth loss with CPT; chicken DT40 Tdp1-/-;hTDP1 cells + 20 nM CPT, ATP luminescence, 48 h; Potency, µM (doses to about 46.2 µM), for inactives: at the highest dose activity change, negative = growth inhibition, most hits filed as inhibitors; 420,000 compounds, 12% hits; further: nearly all actives have a fitted effect of over 55% in size
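Chicken DT40 Tdp1-/- cells stably complemented with human TDP1 were seeded at 400 cells/well in medium containing 20 nM camptothecin, exposed to pin-transferred compounds, and grown at 37 °C for at least 48 hr. Viability was read as ATP luminescence.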
Gal4-VP16 FLuc: counter-screen for ROR gamma inhibitors: Gal4-VP16 reporter | Drosophila S2 Gal4-VP16 UAS-luciferase, luminescence, 20 h | Potency, µM (titrated, usually from 53.6 µM), for inactives: at the top dose activity, negative = inhibition, hits mostly inhibitors | 310,000 compounds, 3.5% hits | AID 2546;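 further: Gal4-VP16 expression switched on by copper sulfate through the metallothionein promoter; nearly all actives have a fitted effect of over 50% in size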
RORg inh: blocks mouse ROR gamma transcriptional activity. P51450. Drosophila S2 Gal4-RORgamma UAS-luciferase reporter, 20 h. Potency, µM (top dose mostly 53.6 µM), for inactives: at the top dose activity change, negative = inhibition, hits mostly inhibitors. 310,000 compounds, 5.4% hits. AID 2551; further: nearly all actives have a fitted effect of over 60% in size
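Luciferase reporter read in Schneider cells carrying Gal4-RORγ (mouse) and UAS-Photinus luciferase; cells given compound 1 h before 700 uM copper sulfate induction, then incubated 20 h at ambient temperature.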
TDP1 cell noCPT: qHTS for Inhibitors of human tyrosyl-DNA phosphodiesterase 1 (TDP1): qHTS in cells in absence of CPT. DT40 Tdp1-/- hTDP1 cells, no CPT, ATP luminescence, 48 h. Potency, µM (titrated, usually from 46.2 µM), for the others: at the highest dose activity change, negative = growth inhibition, hits mostly inhibitors. 420,000 compounds, 15% hits. AID 686978, 2013; further: nearly all actives have a fitted effect of over 55% in size
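Cells were dispensed at 400 per well, compounds added by pin tool, plates incubated ≥48 hr at 37 °C, then CellTiter-Glo added for 30 min at room temperature before luminescence reading. Line: DT40 Tdp1-/- complemented with hTDP1; camptothecin omitted.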
TDP1 block: inhibitors of human tyrosyl-DNA phosphodiesterase TDP1. recombinant TDP1, AlphaScreen DNA substrate cleavage. Potency, µM (series often up to 130 µM), for inactives: top-dose activity change, negative = inhibition, usual class: inhibitors. 350,000 compounds, 0.28% hits; further: nearly all actives have a fitted effect of over 40% in size
Target sequence (Q9NUW8 whole entry, looked up): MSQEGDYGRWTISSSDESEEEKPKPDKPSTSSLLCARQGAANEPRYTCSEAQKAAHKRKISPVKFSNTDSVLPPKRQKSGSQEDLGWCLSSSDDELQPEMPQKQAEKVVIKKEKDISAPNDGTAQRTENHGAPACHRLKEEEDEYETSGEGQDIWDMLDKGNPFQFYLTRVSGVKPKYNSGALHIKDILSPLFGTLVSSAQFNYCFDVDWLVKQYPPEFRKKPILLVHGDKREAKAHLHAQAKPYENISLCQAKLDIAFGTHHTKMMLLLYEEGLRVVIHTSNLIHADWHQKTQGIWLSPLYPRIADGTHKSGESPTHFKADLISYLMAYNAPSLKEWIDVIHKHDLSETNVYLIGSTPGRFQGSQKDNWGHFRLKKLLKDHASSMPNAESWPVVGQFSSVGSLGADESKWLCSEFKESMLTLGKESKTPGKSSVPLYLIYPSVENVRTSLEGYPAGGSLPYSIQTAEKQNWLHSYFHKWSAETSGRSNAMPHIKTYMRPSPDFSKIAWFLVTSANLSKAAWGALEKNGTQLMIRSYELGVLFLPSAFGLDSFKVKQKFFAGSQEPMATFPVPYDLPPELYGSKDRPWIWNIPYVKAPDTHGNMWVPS
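Tdp1 1 nM final; 15 min RT w/ cpd; substrate 15 nM, 5 min; beads 10 ug/ml, 10 min; AlphaScreen read. Neg ctrl: no enzyme.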
* marks the source's active call; other numbers are inactive results; ? = inconclusive; . = no result given; [ ] = another dose, or the depositor's remark. Only some compounds are listed: those with a hit (about 19% of all), similar ones and a draw of the others. The call rests on the fitted dose curve; in most records, active means well fitted curve in the direction sought with a large enough effect; inconclusive means small, poorly fitted or top-dose-only effect, or another doubt; inactive means no such curve, though single readings can be large; an effect the other way counts as inactive or inconclusive. On the % scale 0 is the no-effect control and ±100 the full control effect; potency means the concentration at half of the fitted maximal effect.

SMILES	TDP1 cell CPT	Gal4-VP16 FLuc	RORg inh	TDP1 cell noCPT	TDP1 block
O=c1[nH]c(=S)[nH]c(O)c1N=Nc1ccc(S(=O)(=O)N2CCOCC2)cc1	17%	8%	11%	23%	20µM*
COC(=O)[C@]12OC[C@]34C([C@@H](O)[C@@H]1O)[C@]1(C)CC(=O)C(O)=C(C)[C@@H]1C[C@H]3OC(=O)[C@H](O)[C@@H]24 (some centres undefined)	2.9µM*	0.22µM*	0.56µM*	1.5µM*	0%
C[C@H](CO)N1C[C@H](C)[C@@H](CN(C)Cc2ccc(Cl)c(Cl)c2)Oc2c(NC(=O)c3ccncc3)cccc2C1=O	21µM*	.	.	?	7%
CC1CN1P(=O)(Oc1ccccc1)N1CC1C (centres undefined)	-29%	.	.	-11%	.
Cc1ccc(Cl)cc1N1CCN(C(=O)C2CCN(Cc3nc(-c4ccc(Cl)cc4)oc3C)CC2)CC1	?	.	.	15µM*	5%
O=C1OC(=O)C2C1[C@@H]1CC[C@H]2O1 (some centres undefined)	17%	-17%	-2%	5%	-9%
CCc1nc2ccc(N3CCN(C)CC3)cc2nc1CC	4%	10%	-2%	-3%	0%
C[C@@H]1O[C@H](O[C@@H]2CC[C@@]3(C=O)[C@H]4CC[C@@]5(C)[C@@H](C6=CC(=O)OC6)CC[C@@]5(O)[C@@H]4CC[C@]3(O)C2)C[C@H](O)[C@@H]1O	.	-11%[17 µM]	-7%[16.9 µM]	.	10%[21 µM]
Cc1cc(N(CCCl)CCCl)ccc1/C=N/N=C(\N)c1cnccn1	7.3µM*	.	.	12µM*	.
O=P1(Oc2ccccc2)C[C@@H](O)[C@@H](O)[C@H](COCc2ccccc2)O1 (some centres undefined)	-9%	-7%	-41%	-9%	.
COC(=O)C1=C(c2ccc(F)cc2OCc2ccccc2)C[C@@H]2CC[C@H]1N2C(=O)NCc1ccc(C(F)(F)F)cc1	23µM*	.	.	?	1%
O=C(Cc1ccccc1)N1CCN(Cc2ccc([N+](=O)[O-])cc2)CC1	-20%	-8%	18%	1%	-1%
Cc1ccc(-c2nc3ccccc3c(=O)n2-c2ncccc2C)cc1	-22%	2%	-15%	?	1%
COc1ccc2c(c1)c(=O)c(C(=O)c1ccc(Cl)cc1)cn2CC(=O)Nc1ccc2c(c1)OCCO2	18µM*	.	.	21µM*	4%
COc1ccc(/C=C2\C(=N\O)C3CCN2CC3)cc1	?	-8%	39%	?	0%
CC1CC(C)CN(C(=O)COC(=O)c2cn(C)c3ccccc23)C1 (centres undefined)	-26%	.	.	-21%	1%
CN1CCc2cc3c(c4c2C1Cc1ccccc1-4)OCO3 (centres undefined)	-4%	7%	?	-27%	.
Cc1ccc(N=Cc2c(O)n(-c3ccc(C)cc3)c(=O)[nH]c2=O)cc1	1%	.	.	-19%	.
CC(C)(C)NC(=O)NC(=O)CN1CC=C(c2ccccc2)CC1	16µM*	2%	9%	13µM*	2%
O=c1[nH]c(O)c(C=NC2CCN(Cc3ccccc3)CC2)c(=O)[nH]1	-10%	6%	-38%	8%	2%
COC(=O)C1=C(c2ccc(OCc3ccccc3)cc2)C[C@@H]2CC[C@H]1N2C(=O)NCc1ccccc1OC	16µM*	.	.	8.2µM*	.
COC(=O)C1=C(c2ccc(OCc3ccccc3)cc2)C[C@@H]2CC[C@H]1N2C(=O)NCc1cccc(C(F)(F)F)c1	21µM*	.	.	21µM*	0%
Cc1cc(N2CCCCC2)nc2ccc(NC(=O)CCC(=O)N3CCN(c4cccc(Cl)c4)CC3)cc12	6.5µM*	.	.	3.7µM*	3%
Oc1ccc(Cl)c(Cl)c1	-18%	-5%	33%	-25%	0%
NC1=C([N+](=O)[O-])C(c2ccc3c(c2)OCO3)c2c(c3ccccc3oc2=O)O1 (centres undefined)	-2%	20%	-15%	20%	6%
O=C1NCN(c2ccccc2)C12CCN(C[C@H]1COc3ccccc3O1)CC2	9%	-1%	16%	-25%	8%
COc1ccc2c3c1O[C@H]1[C@H](O)CC[C@H]4[C@@H](C2)N(C)CC[C@@]341	10%[92.5 µM]	.	.	11%[92.5 µM]	.
